Measurements reported in PubChem BioAssay.

Experiment: probe aEGFR binding to arrayed compounds – biochemical, biotinylated probe, 635/667 nm fluorescence, primary screen (AID 1097);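 also: probe is a biotinylated anti-EGFR antibody binding compounds printed on slides; score combines fluorescence near 667 nm and signal to noise of each spot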
Conditions: small-molecule microarray, higher = more signal

| Compound | composite z-score |
| --- | --- |
| COc1ccc(COC(=O)NN=C2C[C@@H](O)[C@@H](O)[C@@H]3[C@@H]4C(=O)N(C[C@@H]5CCCO5)C(=O)[C@@H]4CC[C@H]23)cc1 | -0.211 |
| CCOC(=O)[C@H](Cc1ccccc1)NC(=O)CCC1CC(OC(=O)NCCc2ccc(F)cc2)CC2(CCCC(COC(=O)NCCC(C)C)O2)O1 (stereo not given in full) | -0.0424 |
| COC(=O)CC=C[C@@H](C)[C@@H](C=NOC[C@@H](O)[C@H]1O[C@@H]2OC(C)(C)O[C@@H]2[C@H]1O)OC | 0.0536 |
| C[C@]12CCC3c4ccc(OCC5CO5)cc4CCC3C1CC[C@@H]2O (stereo not given in full) | 0.0025 |
| CCOC(=O)CCN1C(=O)[C@H]2[C@H]3[C@H](O)[C@H](O)CC(=NO[C@@H]4O[C@H](CO)[C@@H](O)[C@H](O)[C@H]4O)[C@@H]3CC[C@H]2C1=O | 0.176 |
| CC(CCN1CCCCc2nc(C)c(C)cc21)=NO[C@H](C)c1cn([C@@H]2COC[C@H]2O)nn1 | 0.267 |
| COc1ccc(COC(=O)NN=C2C[C@@H](O)[C@@H](O)[C@@H]3[C@@H]4C(=O)N(c5cccc(Oc6ccccc6)c5)C(=O)[C@@H]4CC[C@H]23)cc1 | -0.109 |
| CC=CC1=C(CO)[C@H](O)[C@H]2O[C@H]2[C@@H]1O | -0.128 |
| CC1(C)O[C@H]2OC([C@H](O)CON3C(=O)c4ccccc4C3=O)[C@H](O)[C@H]2O1 (stereo not given in full) | 0.0434 |
| CCOC(=O)NN=C1C[C@@H](O)[C@@H](O)[C@@H]2[C@@H]3C(=O)N(CC)C(=O)[C@@H]3CC[C@H]12 | -0.034 |
| CC(=O)OC[C@H]1O[C@@H](ON=C(C)CCC(=O)OC[C@H]2O[C@H](C#Cc3ccccc3)C=C[C@@H]2Oc2ccc(C)cc2)[C@H](OC(C)=O)[C@@H](OC(C)=O)[C@@H]1OC(C)=O | -0.0455 |
| Cc1cc2c(nc1C)CCCCN2CC(O)CN1CCCc2nc(-c3ccc(Br)cc3)ccc21 (stereo not given) | 0.0122 |
| CCOC(=O)CCN1C(=O)[C@H]2[C@H]3[C@H](O)[C@H](O)CC(=NOCC=C(C)CCC=C(C)C)[C@@H]3CC[C@H]2C1=O | -0.0415 |
| CC(=O)OC[C@H]1O[C@@H](ON=C(C)CCN2CCCCc3nc(C)c(C)cc32)[C@H](OC(C)=O)[C@@H](OC(C)=O)[C@@H]1OC(C)=O | 0.145 |
| CC(=O)OC[C@H]1O[C@H](CCON=C(C)C)C=C[C@@H]1OC(C)=O | -0.0364 |
| CCCNC(=O)OC[C@H]1O[C@H](CCON=C[C@@H](NS(=O)(=O)c2ccc(C)cc2)[C@H](C)C=CCC(=O)OC)C=C[C@@H]1Oc1ccc(OC)cc1 | -0.0443 |
| CCCC[C@H]1CN2[C@@H](CC[C@@H](C)[C@@H]2c2ccc(Br)cc2)C(=O)O1 | -0.0616 |
| CCC1=NOC(CCC2CC(OC(=O)NCc3cccc4c3OCO4)CC3(CCCC(COC(=O)NCCc4ccc(Cl)cc4)O3)O2)C1 (stereo not given) | -0.125 |
| COc1ccc(O[C@H]2C=C[C@@H](C#Cc3ccccc3)O[C@@H]2CO)cc1 | -0.125 |
| CC(C)CON=C1[C@H]2CCn3c(=O)n(C)c(=O)n3[C@H]2[C@H](O)[C@@H]2O[C@H]12 | 0.006 |
| COC(=O)[C@@H]1CC[C@H](C)[C@@H](c2ccc(Br)cc2)N1C[C@@H](O)CN=[N+]=[N-] | -0.0902 |
| COC(=O)[C@H](C)NC(=O)CCC1CC(OC(=O)NCCc2ccc(F)cc2)CC2(CCCC(COC(=O)NCc3ccccc3)O2)O1 (stereo not given in full) | -0.0314 |
| O=C1C[C@H](c2ccccc2)[C@H](c2ccc(Br)cc2)O1 | -0.17 |
| COc1ccc(O[C@H]2C=C[C@@H](c3ccccc3)O[C@@H]2COC(=O)CCC(C)=NOC[C@@H](O)COCc2ccco2)cc1 | -0.48 |
| O=C1[C@H]2[C@H]3[C@H](O)[C@H](O)CC(=NOCc4ccccc4)[C@@H]3CC[C@H]2C(=O)N1c1cccc(Oc2ccccc2)c1 | -0.0967 |
| O=C1[C@H]2[C@H]3[C@H](O)[C@H](O)CC(=NOC[C@@H](O)COCc4ccco4)[C@@H]3CC[C@H]2C(=O)N1Cc1ccc2c(c1)OCO2 | -0.0177 |
| CCOC(=O)[C@H](CC(C)C)NC(=O)CCC1CC(OC(=O)NCc2ccc3c(c2)OCO3)CC2(CCCC(COC(=O)NCc3ccccc3)O2)O1 (stereo not given in full) | -0.0978 |
| O=C1C2=CC[C@H]3C(=O)N(C4CCCCC4)C(=O)[C@H]3[C@H]2[C@H](O)[C@@H]2O[C@H]12 | -0.0389 |
| C=CCOCC1CN2[C@@H](CC[C@@H](C)[C@@H]2c2ccc(Br)cc2)C(=O)O1 (stereo not given in full) | -0.0953 |
| CCOC(=O)[C@H](Cc1ccccc1)NC(=O)CCC1CC(OC(=O)NCc2ccc3c(c2)OCO3)CC2(CCCC(COC(=O)NCCOc3ccccc3)O2)O1 (stereo not given in full) | 0.0436 |
